Data reported in PubChem BioAssay (NCI).
Compounds without any hit were thinned out: in the full panel of roughly 83,000, 20% have a hit.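 Interpretation: 100, growth as untreated; towards 0, rising growth inhibition; 0, no net growth; 0 to -100, cell death. Compounds scoring below 10 were considered active.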 Calls of active or inactive are those of the source.

Legend:
Assay in all cases: NCI-60 one-dose screen, 48 h (100 = growth as untreated, 0 = no growth, -100 = all killed)
[1] = system: RPMI-8226 leukemia; settings: 10 µM unless noted
[2] = system: OVCAR-8 ovarian; settings: 10 µM unless noted
[3] = system: OVCAR-5 ovarian; settings: 10 µM unless noted
[4] = system: OVCAR-4 ovarian; settings: 10 µM unless noted
[5] = system: SK-OV-3 ovarian; settings: 10 µM unless noted
[6] = system: IGROV1 ovarian; settings: 10 µM unless noted
[7] = system: OVCAR-3 ovarian; settings: 10 µM unless noted
[8] = system: HS 578T breast; settings: 10 µM
[9] = system: NCI/ADR-RES ovarian; settings: 10 µM unless noted
[10] = system: T-47D breast; settings: 10 µM unless noted
[11] = system: BT-549 breast; settings: 10 µM unless noted
[12] = system: MDA-MB-435 melanoma; settings: 10 µM unless noted
[13] = system: SW-620 colon; settings: 10 µM unless noted
[14] = system: MCF7 breast; settings: 10 µM unless noted
[15] = system: HCT-116 colon; settings: 10 µM unless noted
[16] = system: HCC-2998 colon; settings: 10 µM unless noted
[17] = system: KM12 colon; settings: 10 µM unless noted
[18] = system: SR leukemia; settings: 10 µM unless noted

Measured: growth

Cc1cc(C)c([O-])c(CN(C)CCN(C)Cc2cc(C)cc(C)c2[O-])c1.O=C([O-])c1cccc(C(=O)[O-])n1.[Ti+4]
active: [1] -25.9% | [6] 6.22% | [7] 9.53% | [8] 0.477% | [9] 7.88% | [11] -0.731% | [12] 6.53% | [13] -19.7% | [15] 4.86% | [16] 5.25%
inactive: [2] 20.9% | [3] 22.1% | [4] 22% | [5] 34.3% | [10] 28.4% | [14] 17.1% | [17] 11%

COC1CC(N)C2OC(c3ccccc3)OCC2O1 (stereo not given)
inactive: [18] 98% | [1] 92.8% | [3] 94.4% | [4] 97.5% | [5] 115% | [6] 110% | [7] 111% | [8] 96.6% | [10] 107% | [11] 106% | [12] 102% | [13] 99.6% | [14] 92.7% | [15] 102% | [16] 102% | [17] 103%

C=CCn1c(SCC(=O)Nc2ccc(C(=O)/C=C/c3ccccc3)cc2)nnc1-c1ccc(OC)c(OC)c1
active: [1] 2.52% | [15] -91.7%
inactive: [2] 78.5% | [3] 108% | [4] 72.5% | [5] 93.4% | [6] 81.6% | [7] 78.1% | [8] 96.4% | [9] 80.1% | [10] 50.6% | [11] 59.5% | [12] 69.3% | [13] 100% | [14] 16.5% | [16] 85.3% | [17] 57.3%

O=C(/C=C/c1cn(-c2ccccc2)nc1-c1cccc(Nc2ccnc3cc(Cl)ccc23)c1)c1ccc2c(c1)OCO2
inactive: [1] 59.2% | [3] 106% | [4] 143% | [5] 113% | [6] 96.8% | [7] 117% | [8] 105% | [10] 93.3% | [11] 100% | [13] 95.9% | [14] 81.1% | [15] 83.8% | [16] 102% | [17] 94.1%
active: [18] 8.67%

COc1cc(Cn2c(-c3ccccc3)cc3c2-c2oncc2CC3)cc(OC)c1OC
active: [18] 8.51% | [7] -44.3% | [8] -1.69% | [9] 4.65% | [12] -58.1%
inactive: [1] 40.5% | [3] 69.1% | [4] 54.8% | [5] 13% | [6] 18.4% | [10] 38.1% | [11] 41.2% | [14] 14.1% | [15] 25.3% | [16] 42.7% | [17] 26.2%

FC(F)(F)C1=NNC(c2ccc3ccccc3c2)=NN1
inactive: [18] 95% | [1] 94% | [3] 96.9% | [4] 96.2% | [5] 104% | [6] 103% | [7] 101% | [8] 95.9% | [10] 96.7% | [11] 107% | [12] 102% | [13] 97.9% | [14] 88.7% | [15] 100% | [16] 118% | [17] 93.7%

CC1CCN(Cc2ccc(NC(=O)c3cc4ccc5cccnc5c4[nH]3)cc2)CC1
active: [18] 2.01% | [7] -14.3% | [12] -67.6%
inactive: [1] 19.8% | [3] 51.8% | [4] 66.5% | [5] 12.7% | [6] 46.7% | [8] 33.7% | [10] 38.4% | [11] 42.8% | [13] 28.1% | [14] 27.2% | [15] 13.6% | [16] 17.5% | [17] 15.1%

CNCc1ccccc1CN(CC(=O)Nc1ccc2c(c1)CC1(C2)C(=O)Nc2ncccc21)C(=O)C(C)(C)C (stereo not given)
inactive: [1] 106% | [2] 98.9% | [3] 109% | [4] 104% | [5] 108% | [6] 92.4% | [7] 114% | [8] 95.9% | [9] 108% | [10] 94.1% | [11] 96.3% | [12] 95.7% | [13] 97.4% | [14] 102% | [15] 105% | [16] 113% | [17] 107%

Nc1nc2c(c3ncccc13)C(c1ccccc1)Cc1ncccc1-2 (stereo not given)
inactive: [1] 87.4% | [2] 93.5% | [3] 92.8% | [4] 94.1% | [5] 87.3% | [6] 63.3% | [7] 62.2% | [8] 87.2% | [9] 67.7% | [10] 71.1% | [11] 72.9% | [13] 52.9% | [14] 45.6% | [15] 63.2% | [16] 81.7%
active: [12] -0.757%

CC(C)(C)NC(=O)C(OC(=O)C1CCc2cc(F)ccc2O1)c1ccccc1Cl (stereo not given)
inactive: [18] 98.4% | [1] 99% | [3] 96.6% | [4] 94.9% | [5] 102% | [6] 92.8% | [8] 99.7% | [9] 95.5% | [10] 86.8% | [11] 107% | [12] 106% | [13] 99.7% | [14] 97.8% | [15] 93.9% | [16] 102%

CC1(C)CC[C@]2(C(=O)N3CCNCC3)CC[C@]3(C)C(=CC[C@@H]4[C@@]5(C)CCC(=O)C(C)(C)[C@@H]5CC[C@]43C)[C@@H]2C1
inactive: [18] 109% | [1] 104% | [3] 109% | [4] 103% | [5] 109% | [7] 118% | [8] 104% | [9] 103% | [10] 102% | [11] 106% | [12] 105% | [13] 106% | [14] 98.6% | [15] 101% | [16] 106% | [17] 111%

CN1CCN(c2ccc(N3Cc4ccccc4OC4=C3C(=O)c3c(O)ccc(O)c3C4=O)cn2)CC1
inactive: [5] 26% | [8] 23.5%
active: [1] -7.62% | [2] 2.15% | [3] -32.5% | [4] -97.2% | [6] -59.3% | [7] -99.6% | [9] 5.09% | [10] -32.7% | [11] -78.8% | [12] 0.932% | [13] -61.1% | [14] -39.2% | [15] -80.9% | [16] -65.8% | [17] -53.2%

COC(=O)c1ccc(NC(N)=NCCC(C)(C)c2ccc(C(F)(F)F)cc2)nc1
active: [18] -22.2% | [1] -48.8% | [10] -3.4% | [15] 8.17% | [16] -54%
inactive: [3] 74.2% | [4] 31.6% | [5] 60.2% | [6] 54.7% | [8] 75.5% | [9] 36.6% | [11] 42.6% | [12] 50.1% | [13] 25% | [14] 10%

Nc1nc(N)c2c(n1)NC(c1sc(Cl)nc1Cl)CC(c1ccccc1)=N2 (stereo not given)
active: [12] 2.29%
inactive: [18] 19.9% | [1] 45.3% | [3] 76.7% | [4] 94% | [5] 74% | [6] 50.5% | [7] 40.4% | [8] 48.1% | [10] 43.6% | [11] 44.5% | [13] 19.3% | [14] 31.3% | [15] 21.4% | [16] 74.3% | [17] 47.9%

COc1cc(C)c2c(=O)c3c(oc2c1)C(=O)c1c(O)c(OC)cc(O)c1C3=O
inactive: [18] 15.7% | [8] 35% | [11] 11.7% | [13] 16.9% | [17] 14.6%
active: [1] -8.23% | [3] -4.74% | [4] 1.77% | [5] 9.16% | [7] 5% | [9] 5.56% | [10] 0.298% | [14] 7.86% | [15] 7.58% | [16] 1.73%

CCN(CC)Cc1cc(Nc2nc(NC3CCC(N(C)C)CC3)c3ccccc3n2)ccc1OC (stereo not given)
inactive: [18] 49.6% | [3] 92.3% | [4] 52.1% | [5] 107% | [6] 82.4% | [7] 92.4% | [8] 73.4% | [9] 98.1% | [10] 53.9% | [11] 107% | [12] 39.5% | [13] 61.4% | [14] 40.1% | [15] 60.5% | [16] 81.3% | [17] 61.1%
active: [1] 0.511%

O=C(Nc1ccc2ncnc(Nc3ccc(F)c(Cl)c3)c2c1)c1cccs1
inactive: [18] 11.3% | [1] 53% | [3] 76.1% | [4] 47.1% | [5] 54% | [6] 38.7% | [8] 72.2% | [9] 60.7% | [10] 28.8% | [11] 68.3% | [12] 70.2% | [13] 93.2% | [14] 56.1% | [15] 54.7% | [16] 99.2%

CCCCCc1c(C)[nH]c(/C=C2\N=C(c3ccc[nH]3)C=C2CC)c1C
active: [1] -63.7% | [2] -65.2% | [3] -95.5% | [4] -89.8% | [5] -95.5% | [6] -63.3% | [7] -97.5% | [8] -27.5% | [9] -78.8% | [10] -75% | [11] -96.6% | [12] -77.9% | [13] -92.6% | [14] -85.3% | [15] -95.4% | [16] -90.4% | [17] -91.4%

COS(=O)(=O)CCN(CCOS(C)(=O)=O)S(C)(=O)=O
inactive: [18] 95.5% | [1] 99.8% | [3] 101% | [4] 107% | [5] 104% | [6] 105% | [7] 105% | [9] 105% | [10] 98% | [11] 97.5% | [12] 108% | [13] 107% | [14] 96% | [15] 100% | [16] 98% | [17] 105%
